Bioassay records (PubChem BioAssay)
LASV entry inh = Lassa virus entry inhibition | Lassa virus pseudotyped entry inhibition, cell-based qHTS | Potency, µM (top dose mostly 49.2 µM), for the others: at the highest dose activity change, negative = inhibition, hits mostly inhibitors | 4.1% of 18,000 active
Marburg entry = Marburg virus entry inhibition | Marburg virus pseudotype entry/binding inhibition, cell-based | Potency, µM (titrated, usually from 49.2 µM), inactives show at the top dose activity change, negative = inhibition, actives largely listed as inhibitors | 6.5% of 18,000 active
Numbers without * were called inactive; ? = inconclusive; / = no result shown; ! = not active in a repeat; [ ] = another dose, or the depositor's remark. An excerpt weighted towards active compounds, which were near 8% of everything screened. Calls follow the shape of the full dose curve; tested in HEK293 cells. % is scaled to controls: 0 for no effect and ±100 for the full control effect; potency is read from the fitted curve at half-maximal effect.

SMILES | LASV entry inh | Marburg entry
CCOC(=O)C1(c2ccccc2)CCN(CCC(C#N)(c2ccccc2)c2ccccc2)CC1 | 7.94µM* | 2.51µM*
COc1cc(OC)c(CN2CCOc3ccc(CN4CCC(O)CC4)cc3C2)c(OC)c1 | ? | 14.1µM*
O=S(=O)(O)c1ccc(Nc2ncnc3c2ncn3[C@@H]2O[C@H](CO)[C@@H](O)[C@H]2O)cc1 | -12.6% | 16.9%
COc1cc(OC)c2c(-c3cccc(-c4ccc(CO)cc4)c3)cc(=O)oc2c1 | ? | 1µM*
CN1CCOC(c2ccccc2)c2ccccc2C1 (centres undefined) | ? | 11.2µM*!
Cc1ccc2nc(NCCN)c3ncc(C)n3c2c1 | ? | 7.94µM*
CCOC(=O)NN=C1C[C@@H](O)[C@@H](O)[C@@H]2[C@H]3C(=O)N(Cc4ccccc4)C(=O)[C@@H]3CC[C@@H]12 | 7.7%[8.59 µM] | 24.9%[8.59 µM]
COc1ccc2c3c1O[C@H]1C(=O)CC[C@@]4(O)C(C2)N(CC2CC2)CCC314 (some centres undefined) | -7.1% | ?
COc1ccc2c(c1)O[C@@H](c1ccc3c(c1)OCO3)[C@H](OC(=O)NS(=O)(=O)c1ccc(F)cc1)C2=O | -0.1% | 19.0%
O=C(O)c1ccc2[nH]cc(CCCCN3CC=C(c4ccccc4)CC3)c2c1 | -3.6% | ?
CCN(CC)CCNc1ccc(CO)c2sc3ccccc3c(=O)c12 | 3.1%[17.8 µM] | 11.2µM*
O=S1(=O)N[C@H](Cc2ccccc2)COc2cc(NCCO)ccc21 | 15.8% | 20.2%
Cc1ccccc1CN1[C@@H](CC(C)C)COc2c(Cl)cccc2S1(=O)=O | 14.7% | -24.2%
CCN1C(=O)N(S(=O)(=O)C(F)(F)F)C(c2ccccc2)C(C(=O)OC)=C1C (centres undefined) | 32.8%[8.59 µM] | -6.0%[8.59 µM]
C[C@@H]1CC[C@H]2C(=O)N(Cc3ccccc3)C[C@H](O)CN2[C@H]1c1ccc(Br)cc1 | 3.4%[8.59 µM] | -24.2%[8.59 µM]
CC1(C)CC(=O)C2=C(C1)O[C@@]1(c3ccsc3)Cc3cc(C#N)ccc3[C@H]2O1 | 8.8%[8.59 µM] | ?
CC[C@@H](C(=O)O)[C@@H]1O[C@@H]([C@@H](C)[C@H](O)[C@H](C)C(=O)[C@H](CC)[C@H]2O[C@]3(C=C[C@@H](O)[C@]4(CC[C@@](C)([C@H]5CC[C@](O)(CC)[C@H](C)O5)O4)O3)[C@H](C)C[C@@H]2C)[C@@H](C)C[C@@H]1C | 1µM* | 6.31µM*
CCCCCCCCCCCCCCCC(=O)O | 3.8% | 3.3%
COc1ccccc1Nc1ncc(-c2ccccc2)o1 | 2.0% | 10.0%
Oc1ccc2[nH]cc(CCCCN3CC=C(c4ccccc4)CC3)c2c1 | -16.4% | 20µM*
CC(C)C(=O)N[C@H]1CCCN1C(=O)C=Cc1ccccc1 | 13.0%[8.59 µM] | -22.4%[8.59 µM]
C[C@@H]1CC2=CCCC2[C@]2(O1)C(=O)Nc1cccc(Br)c12 (some centres undefined) | 18.9%[8.59 µM] | 1.3%[8.59 µM]
CC(C)CON=C1C[C@@H](O)[C@@H](O)[C@@H]2[C@H]3C(=O)N(c4ccc(F)cc4F)C(=O)[C@@H]3CC[C@@H]12 | 5.4%[8.59 µM] | -13.2%[8.59 µM]
COCCN1C(=O)NC(c2cccc(C(F)(F)F)c2)C(C(=O)OC)=C1C (centres undefined) | 26.5%[8.59 µM] | 23.9%[8.59 µM]
Cc1cccc(C)c1Nc1oc(-c2ccccc2)nc1C(C)(C)C | 16.6%[8.59 µM] | 1.6%[8.59 µM]
SMILES | LASV entry inh | Marburg entry
CCC(=O)OC1(c2ccccc2)CCN(C)CC1 | -5.9%[107 µM] | -15.3%[107 µM]
Cc1cc2c(c(=O)n1-c1ccccc1)[C@H]1O[C@](c3ccsc3)(Cc3ccccc31)O2 | -16.8%[8.59 µM] | ?
CCC(C)[C@H]1O[C@]2(C=C[C@@H]1C)C[C@@H]1C[C@@H](C/C=C(\C)[C@@H](O[C@H]3C[C@H](OC)[C@@H](O[C@H]4C[C@H](OC)[C@H](NC(C)=O)[C@H](C)O4)[C@H](C)O3)[C@@H](C)/C=C/C=C3\CO[C@@H]4[C@H](O)C(C)=C[C@@H](C(=O)O1)[C@]34O)O2 (some centres undefined) | 12.6µM* | 8.91µM*
CCCCCC(=O)O[C@]1(C(C)=O)CC[C@H]2[C@@H]3CCC4=CC(=O)CC[C@]4(C)[C@H]3CC[C@@]21C | 31.6µM* | ?
CC[C@@H](C(=O)[C@@H](C)[C@@H](O)[C@H](C)CCc1ccc(C)c(O)c1C(=O)O)[C@H]1O[C@](CC)([C@H]2CC[C@](O)(CC)[C@H](C)O2)C[C@@H]1C | 11.2µM* | -77.8%
CC(=O)Oc1c(-c2ccccc2)oc2c(CC=C(C)C)c3c(c(OC(C)=O)c2c1=O)C=CC(C)(C)O3 | 0.8% | 1.1%
CCCCCCCCCCCC[n+]1ccc2ccccc2c1 | 8.91µM* | 11.2µM*
COc1ccc(CN2CCOc3ccc(CN4CCC(Oc5cccnc5)CC4)cc3C2)c(F)c1 | -7.9% | 11.2µM*
O[C@H](CC#CCOc1ccccc1)COCc1ccccc1 | 22.3%[8.59 µM] | 70.6%[8.59 µM]
CC(Oc1cc(-n2cnc3ccc(OCC4CCN(C)CC4)cc32)sc1C(N)=O)c1ccccc1C(F)(F)F (centres undefined) | / | 1.41µM*
CNCCCCCCCCSc1nc(C(C)C)ccc1C(=O)c1cccs1 | ? | 5.62µM*
COc1ccc2c(c1)N(C[C@H](C)CN(C)C)c1ccccc1S2 | -26.3%[17.8 µM] | ?
COc1ccc(CN(C2CCCC2)S(=O)(=O)c2ccccc2Br)cc1 | -22.7% | ?
CCOC(=O)CN1C(=O)NC(c2cccc(F)c2)C(C(=O)OC)=C1C (centres undefined) | -16.2%[8.59 µM] | -23.8%[8.59 µM]
Cc1[nH]ccc2c1[nH]c1cc(=O)ccc12 | ? | 12.6µM*
COc1cc(OC)c([C@@H]2O[C@H](CO)[C@@H](O)[C@H](O)[C@@H]2O)c(OC)c1 | 13.8%[8.59 µM] | 102.2%[8.59 µM]
O=C1c2ccccc2C(=O)N1CCCC[C@]12Cc3ccccc3[C@H](O1)c1c(c3ccccc3oc1=O)O2 | -5.0%[8.59 µM] | -29.2%[8.59 µM]
CN(C)CC/C=C1/c2ccccc2COc2ccc(CC(=O)O)cc21 | -13.0% | 22.4%
CN(C)c1ccc(C(=C2C=CC(=[N+](C)C)C=C2)c2ccccc2)cc1 | 2.24µM* | 1.41µM*!
O=C(NN=C1C[C@@H](O)[C@H](O)[C@H]2[C@@H]3C(=O)N(C4CCCCC4)C(=O)[C@@H]3CC[C@@H]12)OCc1ccccc1 | -15.7%[8.59 µM] | -13.2%[8.59 µM]
CCCCCCCCCC[n+]1cccc([C@@H]2CCCN2C)c1 | ? | 6.31µM*
O[C@@](CCN1CCCCC1)(c1ccccc1)[C@@H]1C[C@H]2C=C[C@@H]1C2 | -9.6%[17.8 µM] | ?
O=C(Nc1ccc([N+](=O)[O-])cc1Cl)c1cc(Cl)ccc1O | 1.12µM* | 5.01µM*!
Cc1ccc2c(Cl)cc(Cl)c(O)c2n1 | ? | 6.31µM*!
COc1ccccc1N1CCN(CCCCNC(=O)c2ccc3ccccc3c2)CC1 | 4.4%[17.8 µM] | -26.8%[17.8 µM]
SMILES | LASV entry inh | Marburg entry
COC1=CC(=O)C(O)=C/C1=C\C=C\c1ccccc1 | -24.8% | 15.8µM*
Cc1nnc2n1-c1sc(CCC(=O)N3CCOCC3)cc1C(c1ccccc1Cl)=NC2 | -16.4% | 10.7%
C=CCNP1(=O)O[C@H](C=C)C[C@H](C=C)O1 (some centres undefined) | 1.3% | -13.6%
COc1cc(/C=C/C(=O)N2CCC=CC2=O)cc(OC)c1OC | ? | 10µM*
C=C1C(=O)OC2CC1C(OC(C)=O)CC(C)=CCCC(C)=CCC[C@@]2(C)O (some centres undefined) | 11.2µM* | 15.8µM*
COCOCCn1cc(CN2CCS(=O)(=O)N(Cc3ccc(-c4cccc(N(C)C)c4)cc3)C(C)C2=O)nn1 (centres undefined) | 18.0% | 9.2%
CC(C)c1ccc2c(N=Nc3ccc(S(N)(=O)=O)cc3)c(O)[nH]c2c1 | 22.8% | ?
CC(C)=CCC1=C(O)c2ccccc2C(=O)C1=O | ? | 5.01µM*
Cc1cc2c(c(=O)n1Cc1ccccc1)[C@H]1O[C@](CCCCN3C(=O)c4ccccc4C3=O)(Cc3cc(C#N)ccc31)O2 | -3.2%[8.59 µM] | ?
